Measurements reported in PubChem BioAssay (Tox21).
Several values for one entry are separate records, joined by “and”; a condition that tells them apart may be missing. Equal entries are not always repeated. Activity calls are given as the source filed them. A call without a number means that no potency is given here. Calls come from the whole dose curve; as a rule, active = well fitted curve in the direction sought with a large enough effect in the repeat runs; inconclusive = weak or mixed curves; inactive = flat fitted curve, though single readings scatter.

Assay: qHTS assay to test for compound auto fluorescence at 590 nm (red) in HepG2 cells (AID 720674)
Conditions: HepG2 autofluorescence, red 540/590 nm, 1 h; series mostly up to 91.3 µM
Procedure, shortened: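 Rose Bengal sodium served as the red fluorophore standard. HepG2 monolayers (overnight attachment, MEM with 10% FBS) were exposed to test compounds for 1 hr at 37 C and read at Ex 540/Em 590 nm.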

Structure (SMILES) | Potency | fluorescence, relative to Rose Bengal
Nc1ncn([C@@H]2O[C@H](CO)[C@@H](O)[C@H]2O)c(=O)n1 | inactive | 
OC1CCCCCCCCCCC1 | inactive | 
O=CCc1ccccc1 | inactive | 
Nc1ccc(Cl)cc1Cl | inactive | 
COC(=O)c1ccccc1 | inactive | 
CCC(C)(O)CCCC(C)C (configuration not stated) | inactive | 
Cc1ncc[nH]1 | inactive | 
CC(C)OC=O | inactive | 
c1ccc2c(c1)c1cccc3ccc4cccc2c4c31 | inactive | 
Brc1cc(Oc2cc(Br)c(Br)c(Br)c2Br)c(Br)c(Br)c1Br | inactive | 
CCCCC(CC)COC(=O)c1ccc(N(C)C)cc1 (configuration not stated) | inactive | 
CC(=O)CC/C=C(\C)CCC=C(C)C | inactive | 
O=C1c2cccc(O)c2C(=O)c2c(O)cccc21 | inactive | 
CN(C)c1nc(N(C)C)nc(N(C)C)n1 |  | 0.105% [at 18.6 µM] (inactive) and 0.0838% [at 3.72 µM] (inactive)
O=C=Nc1ccc(Cc2ccc(N=C=O)cc2)cc1 | inactive | 
CCCCOCCOCCO | inactive | 
CC(=O)Oc1ccccc1C(=O)Nc1ncc([N+](=O)[O-])s1 | inactive | 
CN(C)CCN(Cc1cccs1)c1ccccn1 | inactive | 
CCOCCOCCO | inactive | 
CC(C)Oc1ccc2c(=O)c(-c3ccccc3)coc2c1 | inactive | 
CC(C)=CCCC(C)CCO (configuration not stated) | inactive | 
O=S(=O)(O)c1ccc(O)cc1 | inactive | 
Nc1ncnc2nc[nH]c12 | inactive | 
CC(CCC(=O)O)(c1ccc(O)cc1)c1ccc(O)cc1 | inactive | 
O=C(Nc1ccc(Cl)cc1)Nc1ccc(Cl)c(Cl)c1 | inactive | 
O=CCCCC=O | inactive | 
c1ccc2c(c1)Oc1ccccc1S2 | inactive | 
